This note sets out measurements from PubChem BioAssay.

Structures are written as SMILES. Calls of active or inactive are those of the source. Unless noted, how the calls were made is not given here.

In assay [1] the test system is XIP peptide (Xip251-270) binding. The assay is described as follows: small-molecule binders of XIP peptide, primary screen, biochemical, small-molecule microarray, fluorescence 635/667 nm, 0.1 µg/mL protein (AID 1182). To be noted: fluorescent protein binding, 635 nm, higher = more signal, called active from +8 up or from −8 down.
In assay [2] the test system is XIP peptide (Xip251-270). The assay is described as follows: small-molecule binders of XIP peptide, primary screen, biochemical, small-molecule microarray, fluorescence 635/667 nm, 0.5 µg/mL protein (AID 1183). The note with it: small-molecule microarray binding, fluorescence 635 nm; higher = more signal.
Assay [3] in a line: Plasmodium falciparum growth inhibition, primary screen, strain 3D7, DAPI fluorescence, 100 nL (AID 1184).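 Further: parasites grown inside human red blood cells in medium with human serum.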 To be noted: P. falciparum 3D7 growth, 3 d, higher = more signal.
In assay [4] the target is Homeobox protein Hox-A13 (Mus musculus) (UniProt Q62424). The assay is described as follows: inhibitors of HoxA13-DNA binding, primary screen, biochemical, fluorescence polarization, labeled oligonucleotide (AID 1185). To be noted: 15 min, higher = more signal, called active from +8 up or from −8 down. A general note: Polarisation of emitted light reports the rotation of a fluorescent probe.

Assay [5] can be described thus: inhibitors of hydroxyurea-induced Chk1 phosphorylation, primary screen, imaging, HeLa, phospho-Chk1 antibody, percent positive cells (AID 1186). The note with it: hydroxyurea-induced phospho-Chk1 immunofluorescence imaging, higher = more signal.
Assay [6] in a line: inhibitors of hydroxyurea-induced Chk1 phosphorylation, primary screen, imaging, HeLa, phospho-Chk1 nuclear intensity (AID 1187). To be noted: hydroxyurea-induced phospho-Chk1 immunofluorescence imaging, higher = more signal.

Chain of Homeobox protein Hox-A13 (Mus musculus) (Q62424 whole entry, looked up): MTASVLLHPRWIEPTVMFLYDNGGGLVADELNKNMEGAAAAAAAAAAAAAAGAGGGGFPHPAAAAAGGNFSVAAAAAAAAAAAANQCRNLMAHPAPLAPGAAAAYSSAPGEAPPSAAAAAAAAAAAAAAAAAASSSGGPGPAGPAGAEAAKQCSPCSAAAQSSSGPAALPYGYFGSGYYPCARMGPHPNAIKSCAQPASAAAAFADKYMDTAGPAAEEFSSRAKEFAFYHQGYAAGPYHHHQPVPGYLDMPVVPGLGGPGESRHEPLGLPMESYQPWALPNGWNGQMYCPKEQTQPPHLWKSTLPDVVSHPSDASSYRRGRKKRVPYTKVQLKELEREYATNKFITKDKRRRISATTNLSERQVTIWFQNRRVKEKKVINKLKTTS

In the case of `O=C(O)[C@]1(CCS(=O)(=O)c2ccccc2)N=C(c2ccc(OCCCO)cc2)O[C@@H]1c1ccccc1`, the composite z-score in assay [1] is 0.744 (inactive); in assay [2] it was -0.374. Besides, the z-score in assay [3] is -0.212; in assay [4], -4.32 (inactive); in assay [5] it was -0.178 (inactive); in assay [6] it was 0.06 (inactive).

`CCCN1C(=O)[C@@]2(Cc3ccccc3)N=C(c3ccc(OCCCO)cc3)O[C@H]2c2ccccc21`: the composite z-score in assay [1] was 1.19 (inactive); in assay [2], 0.808. Besides, the z-score in assay [3] is -2.38; in assay [4], -4.39 (inactive); in assay [5] it was 0.276 (inactive); in assay [6], 0.555 (inactive).

In the case of `COCCCNC(=O)[C@@]1(Cc2ccccc2I)c2ccccc2C(=O)N(Cc2ccccc2Cl)[C@H]1c1ccc(CO)cc1`, the composite z-score is 1.75 (inactive) in assay [1] and 0.595 in assay [2]. Besides, the z-score was -1.22 in assay [3], -4.93 (inactive) in assay [4], -0.152 (inactive) in assay [5] and 0.187 (inactive) in assay [6].

For the compound `CN(C)CCCCCCNC(=O)[C@@H]1C[C@@H]2C(=O)NCC(=O)N2[C@@H]1c1ccc(O)cc1`, the composite z-score in assay [1] was 1.82 (inactive); in assay [2] it was 0.935. In addition, the z-score in assay [3] was -0.107; in assay [4], -1.63 (inactive); in assay [5], -0.425 (inactive); in assay [6], -0.297 (inactive).

In the case of `COC(=O)C(CC#Cc1ccc2c(c1)[C@]1(C(=O)N2)[C@H](C(=O)N2CCc3cc(OC)c(OC)cc3C2)[C@H]2C(=O)O[C@H](c3ccccc3)[C@H](c3ccccc3)N2[C@@H]1c1ccc(O)cc1)C(=O)OC`, the composite z-score in assay [1] is 0.534 (inactive); in assay [2], 0.789. Also, the z-score in assay [3] is -2.45; in assay [4] it was -0.323 (inactive); in assay [5] it was 0.297 (inactive); in assay [6], 0.826 (inactive).

Regarding `CCOC(=O)C[C@H]1[C@H](OC(=O)c2cc3ccccc3oc2=O)[C@@H](NC(=O)c2ccc3ccccc3n2)c2cc(OCCCO)ccc2N1C(=O)c1ccc2ccccc2n1`, the results for the composite z-score in assay [1] and in assay [2] were -0.276 (inactive) and 0.484, respectively. The z-score in assay [3] was -1.15; in assay [4], -1.29 (inactive); in assay [5], -0.443 (inactive); in assay [6], -0.134 (inactive).

Turning to `O=C1N(CCS(=O)(=O)c2ccccc2)c2ccccc2[C@H]2OC(c3ccc(OCCCO)cc3)=N[C@@]12CCS(=O)(=O)c1ccccc1`, the values for the composite z-score in assay [1] and in assay [2] were 2.51 (inactive) and 0.776, respectively. Also, the z-score in assay [3] was -2.05; in assay [4] it was 0.758 (inactive); in assay [5] it was 0.109 (inactive); in assay [6], 0.545 (inactive).

As to `CCCNC(=O)[C@@]1(Sc2ccc(C)cc2)CC(=O)N(Cc2ccccc2)[C@@H]1c1ccc(CO)cc1I`, the composite z-score is 0.334 (inactive) in assay [1] and 0.889 in assay [2]. Besides, the z-score in assay [3] is 0.179; in assay [4], -2.54 (inactive); in assay [5], 0.264 (inactive); in assay [6], 0.372 (inactive).

In the case of `COc1ccc([Si](C)(C)[C@@H]2[C@@H](CC(=O)N(CCO)Cc3ccccc3)O[C@]3(C(=O)N(Cc4ccc(N5CCOC5=O)cc4)c4ccccc43)[C@H]2C)cc1`, the composite z-score in assay [1] is 2.73 (inactive); in assay [2], 0.666. Moreover, the z-score was -0.352 in assay [3], -1.34 (inactive) in assay [4], -0.269 (inactive) in assay [5] and 0.0764 (inactive) in assay [6].

On to `CCCc1cc2c(n1Cc1ccc(OC)cc1)C(C)C1CN(C(=O)c3ccccc3)C(C)(C(=O)OC)C21` (configuration not stated), for which the composite z-score in assay [1] is -0.0607 (inactive); in assay [2], 0.174. Also, the z-score was -1.42 in assay [3], -3.45 (inactive) in assay [4], 0.5 (inactive) in assay [5] and 0.396 (inactive) in assay [6].

Regarding `O=C1NC(=O)C2C1C=CC(C(O)c1ccc(-c3ccccc3)s1)N2Nc1ccccn1` (configuration not stated), the figures for the composite z-score in assay [1] and in assay [2] were 1.05 (inactive) and 0.212, respectively. The z-score is -0.169 in assay [3], -3.88 (inactive) in assay [4], 0.773 (inactive) in assay [5] and -0.264 (inactive) in assay [6].

Take `COc1ccc(C(=O)Nc2ccc(CN3C(=O)[C@]4(O[C@H](CCn5cc([C@H](O)c6ccccc6)nn5)[C@@H]([Si](C)(C)c5ccc(OC)cc5)[C@@H]4C)c4ccccc43)cc2)cc1`: the composite z-score is -0.211 (inactive) in assay [1] and -0.0268 in assay [2]. The z-score is -2.7 in assay [3], 0.564 (inactive) in assay [4], 0.107 (inactive) in assay [5] and 0.168 (inactive) in assay [6].

Take `C=C(/C(=C/C[C@@H](OC(=O)c1ccncc1)c1ccccc1OCCO)c1cnc2ccccc2c1)C(C)C`: the composite z-score in assay [1] is 0.509 (inactive); in assay [2], 0.723. In addition, the z-score in assay [3] is -2.55; in assay [4], -4.63 (inactive); in assay [5] it was 0.864 (inactive); in assay [6] it was 0.737 (inactive).

As for `CC(C)N1C(=O)c2ccccc2[C@](C)(C(=O)O)[C@@H]1c1ccc(CO)cc1`, the composite z-score was 0.202 (inactive) in assay [1] and 0.0967 in assay [2]. Besides, the z-score in assay [3] is 0.859; in assay [4], -1.63 (inactive); in assay [5] it was 0.113 (inactive); in assay [6] it was 0.318 (inactive).

On to `COC(=O)C(CC#Cc1ccc2c(c1)[C@]1(C(=O)N2)[C@H](C(=O)N2CCc3cc(OC)c(OC)cc3C2)[C@H]2C(=O)O[C@H](c3ccccc3)[C@H](c3ccccc3)N2[C@@H]1c1ccc(OCCO)cc1)C(=O)OC`, for which the composite z-score in assay [1] was 0.916 (inactive); in assay [2] it was 0.761. Besides, the z-score in assay [3] is -1.76; in assay [4], -10.5 (active); in assay [5], -0.197 (inactive); in assay [6], 0.277 (inactive).

As for `C[C@@]1([C@@H](NC(=O)c2cccs2)c2ccc(-c3ccccc3)cc2)C[C@H]1C1CCCCC1`, the composite z-score in assay [1] is -0.592 (inactive); in assay [2], -0.0139. The z-score was -0.972 in assay [3], -0.431 (inactive) in assay [4], 0.193 (inactive) in assay [5] and -0.421 (inactive) in assay [6].

Consider `CN(C)C(=O)[C@@]1(CCC(=O)OC(C)(C)C)N=C(c2ccc(OCCCO)cc2)O[C@H]1c1ccccc1N=[N+]=[N-]`, for which the composite z-score in assay [1] was 1.55 (inactive); in assay [2], 0.825. Besides, the z-score in assay [3] is -2.36; in assay [4] it was -5.33 (inactive); in assay [5], -0.146 (inactive); in assay [6], -0.222 (inactive).

As to `COCCCNC(=O)[C@]1(CCS(=O)(=O)c2ccccc2)N=C(c2ccc(OCCCO)cc2)O[C@@H]1c1ccccc1`, the composite z-score in assay [1] was 1.47 (inactive); in assay [2], 0.919. The z-score was -2.13 in assay [3], -4.72 (inactive) in assay [4], -0.369 (inactive) in assay [5] and -0.42 (inactive) in assay [6].

In the case of `O=[N+]([O-])c1ccc(C[n+]2ccc(-c3ccc(CO)cc3)cc2)o1`, the composite z-score in assay [1] was 0.406 (inactive); in assay [2] it was 0.905. Besides, the z-score is -1.29 in assay [3], -3.8 (inactive) in assay [4], 0.137 (inactive) in assay [5] and 0.657 (inactive) in assay [6].

As to `CC(C)(C)OC(=O)CC[C@@]1(C(=O)N2CCCCC2)N=C(c2ccc(OCCCO)cc2)O[C@@H]1c1ccccc1CN=[N+]=[N-]`, the values for the composite z-score in assay [1] and in assay [2] were 1.32 (inactive) and 0.824, respectively. Moreover, the z-score in assay [3] is -2.24; in assay [4], -4.37 (inactive); in assay [5], -0.325 (inactive); in assay [6], -0.038 (inactive).

For `C=CC[C@@]1(C(=O)NCC(O)CO)N=C(c2ccc(OCCCO)cc2)O[C@@H]1c1ccccc1` (some centres not stated), the composite z-score is 2.6 (inactive) in assay [1] and 0.691 in assay [2]. Besides, the z-score in assay [3] is -0.869; in assay [4], -4.25 (inactive); in assay [5], -0.379 (inactive); in assay [6] it was -0.244 (inactive).

Regarding `O=C1O[C@H](c2ccccc2)[C@H](c2ccccc2)N2[C@H]1[C@@H](C(=O)N1CCCCCCC1)[C@]1(C(=O)Nc3ccc(C#CCCO)cc31)[C@H]2c1ccc(OCCO)cc1`, the figures for the composite z-score in assay [1] and in assay [2] were 5.42 (inactive) and 0.963, respectively. The z-score was -1.98 in assay [3], -8.67 (active) in assay [4], -0.141 (inactive) in assay [5] and -0.203 (inactive) in assay [6].

As to `COCCCNC(=O)[C@@]1(C)c2ccccc2C(=O)N(c2ccc(C)cn2)[C@H]1c1ccc(CO)cc1`, the results for the composite z-score in assay [1] and in assay [2] were -0.625 (inactive) and 0.892, respectively. Besides, the z-score in assay [3] was 0.563; in assay [4], -1.9 (inactive); in assay [5], 0.228 (inactive); in assay [6], 0.554 (inactive).

For the compound `CCOC(=O)C1=CC[C@@H](c2ccccc2)N(S(=O)(=O)c2ccc(C)cc2)[C@H]1C=C(C)C`, the composite z-score is 0.568 (inactive) in assay [1] and 0.721 in assay [2]. For the same compound, the z-score was -2.17 in assay [3], -0.721 (inactive) in assay [4], 0.213 (inactive) in assay [5] and 0.0493 (inactive) in assay [6].

With `COc1ccc(C#Cc2ccc3c(c2)[C@]2(C(=O)N3)[C@H](c3ccc(OCCO)cc3)N3[C@H](c4ccccc4)[C@H](c4ccccc4)OC(=O)[C@H]3[C@@H]2C(=O)N2CCN(c3ncccn3)CC2)cc1`, the composite z-score was -0.138 (inactive) in assay [1] and 0.0154 in assay [2]. Also, the z-score in assay [3] is -1.31; in assay [4] it was 1.1 (inactive); in assay [5], -0.246 (inactive); in assay [6], -0.0676 (inactive).

As for `C[N+](C)(C)CCCCCCNC(=O)[C@@H]1C[C@@H]2C(=O)NCC(=O)N2[C@@H]1c1ccc(O)cc1`, the figures for the composite z-score in assay [1] and in assay [2] were 0.842 (inactive) and 0.87, respectively. The z-score was 0.627 in assay [3], -1.98 (inactive) in assay [4], 1.34 (inactive) in assay [5] and 0.992 (inactive) in assay [6].

In the case of `[N-]=[N+]=NCc1ccccc1[C@H]1OC(c2ccc(OCCCO)cc2)=N[C@@]1(Cc1ccccc1)C(N)=O`, the composite z-score in assay [1] is 1.78 (inactive); in assay [2], 0.852. For the same compound, the z-score in assay [3] was -0.676; in assay [4], -3.61 (inactive); in assay [5], -0.441 (inactive); in assay [6] it was -0.189 (inactive).
